Among the data in PubChem BioAssay (NCATS) are Potency values, retold here.

Results filed as inconclusive are left out. Activity calls are given as the source filed them. Unless noted, the call rests on the fitted dose curve; in most records, active means well fitted curve in the direction sought with a large enough effect in the repeat runs; inconclusive means weak or mixed curves; inactive means no such curve, though single readings can be large; an effect the other way counts as inactive or inconclusive.

Cytochrome P450 2C9 (Homo sapiens), sequence (P11712 whole entry, looked up): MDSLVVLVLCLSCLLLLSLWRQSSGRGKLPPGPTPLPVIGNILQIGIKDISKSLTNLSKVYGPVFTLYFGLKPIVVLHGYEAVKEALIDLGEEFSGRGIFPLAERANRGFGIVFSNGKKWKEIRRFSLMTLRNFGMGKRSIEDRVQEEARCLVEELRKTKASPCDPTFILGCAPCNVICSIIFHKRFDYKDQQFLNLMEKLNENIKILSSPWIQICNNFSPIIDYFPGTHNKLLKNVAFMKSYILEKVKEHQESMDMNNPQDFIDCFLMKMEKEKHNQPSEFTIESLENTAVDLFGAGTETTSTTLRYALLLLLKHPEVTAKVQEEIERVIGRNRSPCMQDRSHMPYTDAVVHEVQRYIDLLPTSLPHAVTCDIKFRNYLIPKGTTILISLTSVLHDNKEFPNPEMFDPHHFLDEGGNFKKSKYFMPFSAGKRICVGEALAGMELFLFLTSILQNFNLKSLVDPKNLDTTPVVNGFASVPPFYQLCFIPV

For the first assay, the target named is Cytochrome P450 2D6 (Homo sapiens) (UniProt P10635). The experiment in a line: Cytochrome P450 family 2 subfamily D member 6 (CYP2D6) small molecule antagonists: luciferase biochemical (cell-free) qHTS assay (AID 1645840). Further: nearly all actives have a fitted effect of over 55% in size. Further: potency means the concentration at half of the fitted maximal effect. Particulars: P450-Glo CYP2D6 enzyme, luciferin luminescence, 1 h; series mostly up to 57.4 µM. The essentials: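 P450-Glo luminescent screen: recombinant CYP2D6 enzyme–proluciferin substrate mix preincubated with compound 10 min at room temperature, then NADPH regeneration added for 1 h at room temperature. Detection reagent added for 20 min; luciferin light read as relative luminescence units.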
Cytochrome P450 2D6 (Homo sapiens), sequence (P10635 whole entry, looked up): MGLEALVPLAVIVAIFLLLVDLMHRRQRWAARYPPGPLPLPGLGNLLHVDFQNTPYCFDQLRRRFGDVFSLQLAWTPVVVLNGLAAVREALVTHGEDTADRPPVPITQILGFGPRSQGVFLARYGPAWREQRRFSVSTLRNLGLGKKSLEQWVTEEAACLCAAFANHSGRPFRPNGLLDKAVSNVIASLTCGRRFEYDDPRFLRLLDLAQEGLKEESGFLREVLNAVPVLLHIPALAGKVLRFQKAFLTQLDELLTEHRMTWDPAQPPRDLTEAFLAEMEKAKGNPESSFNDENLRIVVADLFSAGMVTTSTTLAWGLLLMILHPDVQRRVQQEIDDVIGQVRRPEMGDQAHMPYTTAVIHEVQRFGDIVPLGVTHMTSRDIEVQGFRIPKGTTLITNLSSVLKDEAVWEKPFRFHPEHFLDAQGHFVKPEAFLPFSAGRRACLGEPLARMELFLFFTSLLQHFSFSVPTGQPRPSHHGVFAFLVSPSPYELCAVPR
A general note: In qHTS, concentration-response curves come from the screen itself.
With `O=C(O)[C@@H]1CCCN1`, the Potency result is “inactive”.

`CCn1c(N)c(C(=O)NC)c(=O)c2ccc(C#C[C@@](C)(O)COC)nc21`: the Potency entry was “inactive”.

For `NCCNc1ccc(NCCN)c2c1C(=O)c1ccncc1C2=O`, the Potency was 2680 nM (active).

For the molecule `CCC=CCC=CCC=CCCCCCCCC(=O)O`, the Potency entry was “inactive”.

For the next assay, the target named is Cytochrome P450 2C9 (Homo sapiens) (UniProt P11712). The experiment in a line: Cytochrome P450 family 2 subfamily C member 9 (CYP2C9) small molecule antagonists: luciferase biochemical (cell-free) qHTS assay (AID 1645842). Further: nearly all actives have a fitted effect of over 55% in size. Further: potency means the concentration at half of the fitted maximal effect. Particulars: P450-Glo CYP2C9 enzyme assay, luciferin luminescence; series mostly up to 57.4 µM. The essentials:
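Luminescence, after 20 min with luciferin detection reagent, reflected CYP2C9 turnover during a 1 h NADPH-driven reaction at 37C. Enzyme-substrate mix contained 0.4% bovine serum albumin and was preincubated with compound 10 min at room temperature.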
For the molecule `CC(=O)C1=C(c2ccc(Cl)c(Cl)c2)N(C(C)=O)n2cnnc2S1`, the Potency was 2390 nM (active).

As for `CC1=C(C(=O)Nc2cccc(-c3nn[nH]n3)c2)C(c2ccccc2Cl)N=C(Nc2nc3ccccc3o2)N1` (stereo not drawn), the Potency is 536 nM (active).

Take `CC1=C(C(=O)Nc2nnc(C(F)(F)F)s2)C(c2ccccc2Cl)N=C(Nc2nc3ccccc3o2)N1` (stereo not drawn): the Potency is 10700 nM (active).

For the molecule `COc1ccccc1NC(=O)Cn1c(=O)n(Cc2nc(-c3ccccc3)no2)c(=O)c2ccccc21`, the Potency is 2390 nM (active).

Consider `Cc1cncn1CCc1nc2c3ccccc3nc(SCC(=O)Nc3cccc(Cl)c3)n2n1`, for which the Potency is 425 nM (active).

As to `COc1cccc(-c2cc(F)ccc2[C@H]2Cc3nc(N)nc(C)c3C(=O)N2)n1`, the Potency is 6740 nM (active).

As to `CCc1ccc(-n2c(SCc3ccccc3C)nc3[nH]ncc3c2=O)cc1`, the Potency was 19000 nM (active).

As for `C[C@H](O[C@H]1OCCN(Cc2n[nH]c(=O)[nH]2)[C@H]1c1ccc(F)cc1)c1cc(C(F)(F)F)cc(C(F)(F)F)c1`, the Potency is 9520 nM (active).

Consider `Oc1c(C(Nc2ccccn2)c2ccccc2F)ccc2cccnc12` (stereo not drawn), for which the Potency was 19000 nM (active).

For `CC(C)c1ccc(Nc2c(-c3ccccn3)nc3ccccn23)cc1`, the Potency is 1200 nM (active).

In the case of `Cc1cccc(Cc2c(C)nc3c(-c4ccccc4)c(C)[nH]n3c2=O)c1`, the Potency result was “inactive”.

Turning to `COc1ccc2c(CNCCc3ccccc3OC)c(C(=O)O)n(Cc3ccc(F)cc3Cl)c2c1`, the Potency was 12000 nM (active).

Consider `Cc1ccc([S+](=O)([O-])NC2CC(C)(C)CC(C)(C)C2)cc1`, for which the Potency is 2130 nM (active).

With `Cc1ccc([S+](=O)([O-])NC2(c3ccccc3)CCCCC2)cc1`, the Potency was 2680 nM (active).

For the molecule `Cc1ccnc(NC(c2ccccc2F)c2ccc3cccnc3c2O)c1` (stereo not drawn), the Potency was 23900 nM (active).

`CC1=C(C(=O)Nc2cccc(-c3ccn[nH]3)c2)C(c2ccccc2Cl)N=C(Nc2nc3ccccc3o2)N1` (stereo not drawn): the Potency was 477 nM (active).

Turning to `COc1ccc(C(=O)Oc2ccc(C(c3c(C)[nH][nH]c3=O)c3c(C)[nH][nH]c3=O)cc2)cc1`, the Potency was 10700 nM (active).

With `Cc1nc2c3ccccc3nc(NNC(=O)CCC(=O)N3CCN(c4cccc(Cl)c4)CC3)n2n1`, the Potency is 12000 nM (active).

On to `Cc1ncc(Cl)cc1NCc1ccc(C(=O)N[C@@H](CC2CCCC2)C(=O)NC2CC2)s1`, for which the Potency is 8490 nM (active).

Consider `CC1=C(C(=O)Nc2cc(C(=O)O)ccn2)C(c2ccc(F)cc2Cl)N=C(Nc2nc3ccc(F)cc3o2)N1` (stereo not drawn), for which the Potency is 23900 nM (active).

Regarding `CCc1nnc(NC(=O)CSc2nc3c([nH]c4ccccc43)c(=O)n2-c2ccc(OC)cc2)s1`, the Potency is 4250 nM (active).

For `C[C@H]1[C@@H](OC(=O)CCC(=O)O)O[C@@H]2O[C@]3(C)CC[C@H]4[C@H](C)CC[C@@H]1[C@@]24OO3`, the Potency result is “inactive”.

With `Cc1ccc2ccc(C(Nc3ccccn3)c3ccccc3)c(O)c2n1` (stereo not drawn), the Potency is 2680 nM (active).

As to `COc1ccc(C(=O)NC(c2ccccc2Cl)c2cc(Cl)c3cccnc3c2O)cc1` (stereo not drawn), the Potency was 6010 nM (active).

In the case of `CCOc1ccc(C(=O)NCCS(=O)(=O)N2CCN(c3ccccc3F)CC2)cc1OCC`, the Potency was 2130 nM (active).

`Cc1cccc2nc(-c3ccccn3)c(Nc3ccccc3)n12`: the Potency is 1200 nM (active).

On to `COc1ccc(NC(=O)CSc2nnc(NC(=O)NC3CCCCC3)s2)cc1OC`, for which the Potency was 21300 nM (active).

Consider `COc1ccccc1NC(=O)CSc1oc(-c2cccs2)nc1S(=O)(=O)c1ccc(Br)cc1`, for which the Potency is 425 nM (active).

Regarding `CC(C)(C)NC(=O)[C@@H]1C[C@@H]2CCCC[C@@H]2CN1CC(O)[C@H](Cc1ccccc1)NC(=O)[C@@H](CC(N)=O)NC(=O)c1ccc2ccccc2n1` (stereo partly drawn), the Potency was 12000 nM (active).

For the molecule `COc1ccc(CCNc2nc(SCc3cccc(F)c3)nc3ccccc23)cc1OC`, the Potency is 756 nM (active).

With `COc1ccccc1Cn1cc(C(=O)c2ccc(Cl)cc2)c(=O)c2cc3c(cc21)OCCO3`, the Potency was 2680 nM (active).

`Nc1nc(N)c(S(=O)(=O)c2ccccc2)c(Nc2ccc(Br)cc2)n1`: the Potency was 4770 nM (active).

As to `COc1ccc(-n2nc3c(N4CCCC(C(=O)NCc5ccc(C)cc5)C4)nnc(C)c3c2C)cc1` (stereo not drawn), the Potency entry was “inactive”.

Regarding `Oc1ccc(C2(c3ccccc3F)CCC(F)(F)CC2)cc1`, the Potency is 2130 nM (active).

Take `CC(=O)c1ccc(NC(=O)Cn2cc(S(=O)(=O)Cc3ccccc3Cl)c3ccccc32)cc1`: the Potency was 1690 nM (active).

For another assay, the target named is Glutathione peroxidase 1 (Homo sapiens) (UniProt P07203). The assay is described as follows: Primary qHTS Assay for Inhibitors of Recombinant Selenoprotein Glutathione Peroxidase 1 (GPX1) (AID 1845191; active means well fitted curve in the direction sought with a large enough effect; an effect the other way counts as inactive or inconclusive; further: nearly all actives have a fitted effect of over 65% in size). Particulars: recombinant GPX1, GR-coupled NADPH fluorescence, 15 min; series mostly up to 48.8 µM. The essentials: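 GR-coupled assay: compounds preincubated 30 min at room temperature with GPX1, then reaction started with CHP; final 10 nM GPX1, 1 mM GSH, 0.5 mM CHP, 0.5 mM NADPH, 100 nM GR, 0.01% BSA, pH 7.5 Tris buffer. NADPH fluorescence (340/450 nm) read at 0 and 15 min.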
Glutathione peroxidase 1 (Homo sapiens), sequence (P07203 whole entry, looked up): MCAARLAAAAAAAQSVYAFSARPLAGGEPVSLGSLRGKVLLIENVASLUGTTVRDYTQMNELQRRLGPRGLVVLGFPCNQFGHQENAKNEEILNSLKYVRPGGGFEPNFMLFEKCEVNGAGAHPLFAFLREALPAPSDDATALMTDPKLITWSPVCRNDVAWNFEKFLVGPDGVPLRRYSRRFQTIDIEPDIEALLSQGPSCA
For `O=C(O)[C@@H]1CCCN1`, the Potency entry is “inactive”.

`CCn1c(N)c(C(=O)NC)c(=O)c2ccc(C#C[C@@](C)(O)COC)nc21`: the Potency result is “inactive”.

In the case of `NCCNc1ccc(NCCN)c2c1C(=O)c1ccncc1C2=O`, the Potency entry is “inactive”.

Turning to `CCC=CCC=CCC=CCCCCCCCC(=O)O`, the Potency entry was “inactive”.
